About 83,000 compounds went through this panel and 20% of them were active in at least one assay; those are over-represented in the sample as a whole.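 Single-concentration screen, 48 h exposure, 96-well plates. Endpoint: percent growth. Below 10 = active.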 Unmarked numbers belong to inactive results. Calls of active or inactive are those of the source.

Consider eight compounds from PubChem BioAssay (NCI).

Some test systems named below: DU-145 prostate; K-562 leukemia; MALME-3M melanoma; MDA-MB-231 breast; RXF 393 renal; SF-268 CNS; SF-295 CNS; SF-539 CNS; UACC-257 melanoma; M14 melanoma; HCT-15 colon; HT29 colon; SNB-75 CNS; SNB-19 CNS; U251 CNS; PC-3 prostate; SK-MEL-5 melanoma; UACC-62 melanoma; LOX IMVI melanoma; SK-MEL-28 melanoma.
Common to all, as to assay: NCI-60 one-dose screen, 48 h (100 = growth as untreated, 0 = no growth, -100 = all killed)
What all share (conditions): 10 µM unless noted

As to `CN1CCC2(CC1)N=C(SCC(=O)Nc1cnc3ccccc3c1)C(c1ccc(Br)cc1)=N2`, the growth with DU-145 prostate was 21.8%; in the experiment on K-562 leukemia it was -61.5% (active); in the experiment with MALME-3M melanoma it was -75.5% (active); in the experiment on MDA-MB-231 breast, -40.5% (active); in the experiment on RXF 393 renal, 24.3%; in the experiment with SF-268 CNS it was 35.9%. In addition, the growth in the experiment on SF-295 CNS was 28%; in the experiment on SF-539 CNS, 51.6%; with UACC-257 melanoma, -61.2% (active); with M14 melanoma, -83.8% (active); with HCT-15 colon, 12%; in the experiment on HT29 colon, -67.1% (active). The growth in the experiment on SNB-75 CNS is 25.4%; in the experiment with SNB-19 CNS, 40.7%; in the experiment with U251 CNS, -24.7% (active); in the experiment with PC-3 prostate, 21.3%; in the experiment on SK-MEL-5 melanoma, -96.2% (active); with UACC-62 melanoma, -78.9% (active). Also, the growth in the experiment on LOX IMVI melanoma was -78.5% (active).
On to `CCn1c(=O)c(C(=O)NCCCO)c(O)c2ccccc21`, for which the growth with DU-145 prostate is 122%; in the experiment on K-562 leukemia it was 89.9%; in the experiment on MALME-3M melanoma it was 123%; in the experiment on MDA-MB-231 breast, 106%; in the experiment with RXF 393 renal, -24.8% (active); in the experiment with SF-268 CNS it was 94.3%. Further, the growth in the experiment on SF-295 CNS was 110%; in the experiment with SF-539 CNS, 96.8%; in the experiment with UACC-257 melanoma it was 125%; in the experiment on M14 melanoma it was 124%; in the experiment with HCT-15 colon, 103%; with HT29 colon it was 109%. Besides, the growth in the experiment on SNB-75 CNS is 96.8%; in the experiment with SNB-19 CNS it was 102%; with U251 CNS, 98.1%; in the experiment with PC-3 prostate, 101%; with SK-MEL-5 melanoma it was 94.2%; in the experiment with UACC-62 melanoma, 94.4%. The growth with LOX IMVI melanoma was 98.5%.
As to `O=C1/C(=C/N2N=C(c3ccc(Cl)cc3)CC2c2ccccc2O)SC(=S)N1c1cccc(C(F)(F)F)c1` (stereo not given), the growth with DU-145 prostate was 63.4%; in the experiment with K-562 leukemia it was 42.6%; in the experiment with MALME-3M melanoma, 79.6%; with MDA-MB-231 breast, 44%; in the experiment on RXF 393 renal it was 67.4%; in the experiment with SF-268 CNS, 48.1%. For the same compound, the growth in the experiment on SF-295 CNS is 64.7%; with SF-539 CNS, 76.1%; in the experiment on UACC-257 melanoma, 94.5%; in the experiment on M14 melanoma, 48.2%; in the experiment on HCT-15 colon, 43.5%; in the experiment on HT29 colon it was 37.6%. Further, the growth in the experiment on SNB-75 CNS was 38.4%; in the experiment on SNB-19 CNS it was 71%; with U251 CNS, 45.1%; with PC-3 prostate, 23.6%; with SK-MEL-5 melanoma it was 79.7%; with UACC-62 melanoma, 52.3%. In addition, the growth in the experiment with LOX IMVI melanoma was 48.3%.
For the compound `CCOc1cc(/C=N\NC(=O)C[N+](C)(C)C)ccc1O`, the growth with DU-145 prostate was 116%; in the experiment on K-562 leukemia, 73.4%; in the experiment on MALME-3M melanoma, 115%; in the experiment with MDA-MB-231 breast it was 127%; with RXF 393 renal it was 120%; in the experiment on SF-268 CNS, 109%. Besides, the growth in the experiment on SF-295 CNS was 111%; with SF-539 CNS it was 120%; in the experiment with UACC-257 melanoma it was 112%; in the experiment on M14 melanoma, 118%; with HCT-15 colon, 103%; with HT29 colon, 105%. Besides, the growth is 106% in the experiment with SNB-75 CNS; 117% with SNB-19 CNS; 105% in the experiment on U251 CNS; 99.6% in the experiment with PC-3 prostate; 105% with SK-MEL-5 melanoma; 111% in the experiment on UACC-62 melanoma. The growth with LOX IMVI melanoma is 103%.
On to `Cn1c(-c2ccccc2)cc(=O)n1-c1ccccc1`, for which the growth was 120% in the experiment on DU-145 prostate; 110% in the experiment on K-562 leukemia; 113% in the experiment on MALME-3M melanoma; 100% in the experiment with MDA-MB-231 breast; 115% in the experiment on RXF 393 renal; 112% with SF-268 CNS. Further, the growth in the experiment with SF-295 CNS was 122%; with SF-539 CNS, 101%; in the experiment with UACC-257 melanoma, 97.4%; in the experiment with M14 melanoma, 110%; with HCT-15 colon it was 104%; in the experiment with HT29 colon, 106%. The growth is 92.9% with SNB-75 CNS; 108% in the experiment on SNB-19 CNS; 109% with U251 CNS; 100% in the experiment with PC-3 prostate; 104% in the experiment on SK-MEL-5 melanoma; 103% in the experiment with UACC-62 melanoma. Further, the growth with LOX IMVI melanoma is 101%; with SK-MEL-28 melanoma it was 113%.
Regarding `COc1ccc(-c2cc(C(=O)Nc3ccc(Br)cc3)nc3[nH]c(=O)sc23)cc1`, the growth with DU-145 prostate is 54.9%; with K-562 leukemia, 27%; in the experiment with MALME-3M melanoma, 25%; in the experiment on MDA-MB-231 breast, 84.8%; in the experiment on RXF 393 renal it was 65.1%; with SF-268 CNS it was 51.6%. Also, the growth is 53.2% in the experiment on SF-295 CNS; 43.6% in the experiment with SF-539 CNS; 16.4% in the experiment with UACC-257 melanoma; 44.4% in the experiment with M14 melanoma; 37% in the experiment on HCT-15 colon; 50.1% in the experiment with HT29 colon. Besides, the growth with SNB-75 CNS is 78.4%; in the experiment on SNB-19 CNS, 36.5%; in the experiment with U251 CNS it was 28.8%; with PC-3 prostate, 34.8%; in the experiment on SK-MEL-5 melanoma it was 8.56% (active); in the experiment on UACC-62 melanoma it was 8.05% (active). The growth in the experiment on LOX IMVI melanoma is 36.7%; in the experiment with SK-MEL-28 melanoma, 38.5%.
As for `CC1=C(/C=C/C(C)=C/C=C(C(=O)O)\C(C)=C\C(=O)O)C(C)(C)CCC1`, the growth in the experiment on DU-145 prostate is 109%; in the experiment with K-562 leukemia it was 87%; in the experiment on MALME-3M melanoma it was 128%; in the experiment on MDA-MB-231 breast, 98.6%; with RXF 393 renal it was 106%; in the experiment on SF-268 CNS, 100%. Also, the growth is 130% in the experiment with SF-295 CNS; 93.6% with SF-539 CNS; 92.4% in the experiment on UACC-257 melanoma; 101% in the experiment with M14 melanoma; 105% in the experiment with HCT-15 colon; 96.8% with HT29 colon. In addition, the growth in the experiment on SNB-75 CNS was 87.5%; with SNB-19 CNS, 97.8%; in the experiment with U251 CNS it was 94.6%; in the experiment on PC-3 prostate, 91.3%; in the experiment with SK-MEL-5 melanoma, 111%; with UACC-62 melanoma, 96.9%. In the experiment with LOX IMVI melanoma, the growth is 94.9%.
As for `O=C1NN(C(=O)c2ccccc2)C(c2ccc(Cl)c(Cl)c2)=C/C1=C\c1ccccc1[N+](=O)[O-]`, the growth in the experiment with DU-145 prostate was 25.3% [6.75 µM]; in the experiment with K-562 leukemia, 15.1% [6.75 µM]; with MALME-3M melanoma, 56.5% [6.75 µM]; in the experiment with MDA-MB-231 breast it was 49.9% [6.75 µM]; in the experiment on RXF 393 renal it was 7.22% [6.75 µM] (active); with SF-268 CNS, 49% [6.75 µM]. Further, the growth is -37.5% [6.75 µM] (active) in the experiment with SF-295 CNS; 15.2% [6.75 µM] in the experiment on SF-539 CNS; 35.4% [6.75 µM] in the experiment with UACC-257 melanoma; -28% [6.75 µM] (active) in the experiment with M14 melanoma; -28.1% [6.75 µM] (active) in the experiment on HCT-15 colon; 4.99% [6.75 µM] (active) in the experiment with HT29 colon. The growth in the experiment with SNB-75 CNS is 25.1% [6.75 µM]; with SNB-19 CNS, 24.3% [6.75 µM]; with U251 CNS, 14.7% [6.75 µM]; in the experiment with PC-3 prostate it was 9.01% [6.75 µM] (active); with SK-MEL-5 melanoma, -65.4% [6.75 µM] (active); with UACC-62 melanoma, -69% [6.75 µM] (active). Besides, the figures for the growth in the experiment on LOX IMVI melanoma and with SK-MEL-28 melanoma were -45.5% [6.75 µM] (active) and 27.8% [6.75 µM], respectively.
